High-throughput results (PubChem BioAssay)
CRFBP-R2 agonist – agonists of human CRF-binding protein/CRF-R2 receptor complex; HEK293 CRF-R2/CRF-BP, calcium dye fluorescence (FLIPR); percent of saturating CRF peptide response; activation, % at 13.2 µM; 350,000 tested, 0.46% active; AID 588473;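 active = activation of at least 50%, plus an integration ratio under a set limit after plate pattern correction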;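 also: plate controls were neutral control wells without compound for no effect and CRF at EC100 for full effect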
ANO1 block – inhibitors of mouse TMEM16A calcium-activated chloride channel; HEK293 TMEM16A/YFP iodide influx fluorescence, ionomycin; AID 588511; 310,000 tested, 1.2% active; normalized B-score (activity score, 25-100; higher = stronger inhibition) at 10 µM; Q8BHY3;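 active = ratio plate-corrected score three or more library SD toward inhibition, starting fluorescence score within five deviations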;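 also: score derived from kinetic fluorescence span divided by baseline fluorescence per well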
TMEM16A act – mouse TMEM16A channel activation, primary screen; Q8BHY3; HEK293 TMEM16A/YFP-H148Q/I152L, iodide quench fluorescence; active compounds read low; B-score at 10 µM; 340,000 tested, 0.3% active;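 active = fluorescence-ratio B-score plate-corrected deviation score at least 3 library SD below zero, with starting fluorescence score within 5 deviations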;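 also: channel opened by trigger with iodide after compound preincubation; score built on the fluorescence ratio of max minus min over baseline; more negative score means more quench and so TMEM16A activation or potentiation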
cardiac RTF act – increases calcium sensitivity of human cardiac regulated thin filaments | P19429+P45379 | IANBD-labeled TnC RTF fluorescence at EC20 calcium; 0% EC20 calcium, 100% full calcium | activation, % at 7.2 µM | 340,000 tested, 0.24% active | AID 493008;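 active = activation above the mean over all tested compounds plus 3 SD, cut at about 30% in these data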;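 also: rise in fluorescence read as greater calcium sensitivity of cardiac thin filaments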
CRFBP-R2 block – antagonists of CRF-binding protein/CRF-R2 receptor complex | HEK293 CRF-R2/CRF-BP, CRF-induced calcium fluorescence | inhibition, % at 11.8 µM | 350,000 tested, 0.59% active;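 active = inhibition of the ligand-induced calcium signal above about 50% at the single tested concentration, limit read from the data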
RTF Ca sens inh – cardiac RTF calcium desensitization; P19429+P45379; IANBD-labeled cardiac RTF, Ca2+ fluorescence; inhibition, % at 7.15 µM; 340,000 tested, 0.12% active; AID 493244;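 active = inhibition above the mean inhibition of all tested compounds plus 3 SD, cut at about 17% in these data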;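 also: assay run at fixed EC70 calcium of 1.6 mM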
TMEM16A reconf – reconfirmed blocker of mouse TMEM16A calcium-activated chloride channel; 2,300 tested, 39% active; AID 652189; HEK293 TMEM16A/YFP-H148Q, iodide quench fluorescence; ionomycin added to raise cell calcium; inhibition, % at 10 µM; shares compounds with ANO1 block;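 active = mean duplicate percent inhibition, scaled so buffer wells are 0 and the reference blocker 100, over three buffer SD above buffer mean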
HEK293 Ca mobil – alters calcium mobilization in TMEM16A HEK293 cells, counter-screen; shares compounds with ANO1 block; 2,300 tested, 2% active; calcium response (% of ionomycin), % at 10 µM; TMEM16A/YFP HEK293, Fluo4 calcium mobilization; AID 652231;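 active = duplicate-averaged calcium signal over 20% of the ionomycin maximum, relative to buffer baseline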;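 also: each well's signal is peak minus trough fluorescence divided by its pre-addition baseline; 0% = buffer wells and 100% = ionomycin wells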
Parental YFP cnt – acts in parental YFP-HEK293 cells lacking TMEM16A, counter-screen; AID 652233; YFP ratio F(max-min)/F0 at 10 µM; 2,300 tested, under 10 active; iodide YFP quench, ionomycin; shares compounds with ANO1 block;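 active = yellow fluorescent protein signal ratio exceeding the buffer control mean by over 5 SD of those controls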;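 also: ratio is mean of duplicate wells from kinetic YFP trace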
ClC-1 rat inh – selectivity of TMEM16A inhibitors: inhibition of rat ClC-1 chloride channel | shares compounds with ANO1 block | CHO ClC-1-YFP, iodide influx fluorescence quench; iodide control reads 0, buffer control 100 | ratio percent, % at 10 µM | 2,300 tested, under 10 active;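 active = duplicate-mean ratio percent above the mean of iodide-only control wells, which defines zero, plus 5 of their SD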;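 also: higher percent means stronger block of ClC-1 iodide influx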
Target sequence (P35524 whole entry, looked up): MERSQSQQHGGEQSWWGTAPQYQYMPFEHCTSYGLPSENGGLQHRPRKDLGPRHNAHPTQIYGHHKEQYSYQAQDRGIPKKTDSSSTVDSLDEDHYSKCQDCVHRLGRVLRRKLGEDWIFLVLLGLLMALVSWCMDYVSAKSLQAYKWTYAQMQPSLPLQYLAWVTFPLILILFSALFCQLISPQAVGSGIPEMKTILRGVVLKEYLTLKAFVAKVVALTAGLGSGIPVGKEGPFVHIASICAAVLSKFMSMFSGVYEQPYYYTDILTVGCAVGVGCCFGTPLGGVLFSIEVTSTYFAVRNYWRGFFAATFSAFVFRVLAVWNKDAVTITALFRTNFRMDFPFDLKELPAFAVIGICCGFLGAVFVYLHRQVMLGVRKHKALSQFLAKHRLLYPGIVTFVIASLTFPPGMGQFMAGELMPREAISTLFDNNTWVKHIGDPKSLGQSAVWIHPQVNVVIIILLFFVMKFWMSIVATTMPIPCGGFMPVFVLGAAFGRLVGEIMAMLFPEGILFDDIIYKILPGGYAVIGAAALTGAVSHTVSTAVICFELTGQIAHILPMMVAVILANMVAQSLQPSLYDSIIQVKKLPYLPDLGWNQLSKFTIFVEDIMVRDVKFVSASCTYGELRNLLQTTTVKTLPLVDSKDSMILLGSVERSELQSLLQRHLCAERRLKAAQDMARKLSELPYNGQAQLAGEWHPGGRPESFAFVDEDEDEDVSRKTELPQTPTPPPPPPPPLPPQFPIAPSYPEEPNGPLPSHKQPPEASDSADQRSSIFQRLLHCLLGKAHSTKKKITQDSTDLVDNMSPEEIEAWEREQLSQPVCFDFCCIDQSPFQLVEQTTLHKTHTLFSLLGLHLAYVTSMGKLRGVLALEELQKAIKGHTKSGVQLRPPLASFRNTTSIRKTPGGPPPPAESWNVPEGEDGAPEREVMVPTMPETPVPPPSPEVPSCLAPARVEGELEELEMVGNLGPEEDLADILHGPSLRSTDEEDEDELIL
* marks the source's active call; other numbers are inactive results; i = inactive; x = no result given. Sampled rows, rich in hits. Any-hit rate of the full collection: about 2.4%.

SMILES | CRFBP-R2 agonist | ANO1 block | TMEM16A act | cardiac RTF act | CRFBP-R2 block | RTF Ca sens inh | TMEM16A reconf | HEK293 Ca mobil | Parental YFP cnt | ClC-1 rat inh
CC(C)(C)c1ccc(C(=O)NNC(=O)C2CCCCC2)cc1 | -1 | i | i | -4 | -10 | -4 | x | x | x | x
O=C(COC(=O)C1(c2ccc(F)cc2)CCCC1)Nc1ncc(C(F)(F)F)cc1Cl | 0 | 100* | i | -4 | -9 | 4 | 55%* | i | -0.82 | -11
COCCSc1nnc(NC(=O)COC)s1 | 1 | i | i | 6 | 2 | 0 | x | x | x | x
O=C(CCl)NCc1c(Cl)cccc1-n1cccc1 | 0 | 25* | i | 8 | -3 | -5 | i | i | -0.87 | 0
O=C(COC(=O)C12CC3CC(CC(C3)C1)C2)Nc1ccccc1F | 2 | i | i | 10 | 0 | -5 | x | x | x | x
Cc1ccccc1NC(=S)NNC(=O)c1ccoc1C | -1 | 100* | i | 8 | 1 | -12 | i | i | -0.9 | -9
COc1ccc(CCNC(=O)CNC(=O)c2ccccc2Br)cc1OC | 1 | i | i | -4 | 9 | 0 | x | x | x | x
COc1ccc(C2=NS(=O)(=O)N(C)C(C(=O)N3CCc4ccccc4C3)=C2)cc1OC | -1 | 25* | i | -2 | -1 | -1 | 26%* | i | -0.93 | -9
COc1cc(Nc2ncnc(N)n2)cc(OC)c1OC | 0 | i | i | -2 | -8 | 2 | x | x | x | x
Cc1cc(-n2cnnn2)cc(C)c1S(=O)(=O)N(C)c1ccccc1 | 0 | i | i | 0 | -7 | -5 | x | x | x | x
Cc1occc1C(=O)N1CCN(C(=O)C2CCCO2)CC1 (configuration not stated) | 0 | i | i | 5 | 5 | 5 | x | x | x | x
O=S(=O)(c1ccccc1)N1CCN(c2ccnc3cc(Cl)ccc23)CC1 | 4 | 100* | i | x | -9 | x | i | i | -0.88 | -5
COC(=O)c1c(NS(=O)(=O)c2ccc(C)cc2)sc2c1CCC(C)C2 (configuration not stated) | -4 | 100* | i | 0 | 14 | -1 | 30%* | i | -1.1 | -20
COc1ccc(C2CC(C(F)(F)F)n3nc(C(=O)O)c(Cl)c3N2)cc1OC (configuration not stated) | 3 | i | i | -1 | 3 | -2 | x | x | x | x
O=S(=O)(Nc1nc2ccccc2nc1Cl)c1cccc(C(F)(F)F)c1 | 0 | 25* | i | -1 | 16 | 11 | 21%* | i | -1.1 | -10
CNC(=S)NCCc1ccc(OC)c(OC)c1 | -2 | i | i | 1 | 28 | -1 | x | x | x | x
Cc1ccc(NC(=O)c2ccc3c(c2)OCCO3)cc1S(=O)(=O)Nc1cccc(Cl)c1 | 2 | 100* | i | -8 | -21 | -6 | i | i | -1.3 | -3
COc1ccc(CN2CCN(C3CCC3)CC2CCO)c(F)c1 (configuration not stated) | -1 | i | i | -1 | -2 | 0 | x | x | x | x
CCCCn1c(SCC(=O)N2CCCC2)nnc1-c1ccccc1 | -2 | 100* | i | -2 | 2 | 8 | i | i | -1.1 | -11
O=S(=O)(Nc1ccc2c(c1)OCCO2)c1ccc(F)c(F)c1 | 0 | i | i | 1 | 9 | 7 | x | x | x | x
O=C(c1cc2ccccc2oc1=O)N(c1ccc(Cl)cc1)C1C=CS(=O)(=O)C1 (configuration not stated) | -4 | i | i | 11 | 21 | 0 | x | x | x | x
NS(=O)(=O)c1ccc(NC(=O)c2ccc(S(=O)(=O)N3CCc4ccccc43)cc2)cc1 | 0 | i | i | -3 | 4 | 0 | x | x | x | x
COc1ccc(-c2c(C(F)(F)F)[nH]n3c(=O)cc(-c4ccccc4)nc23)cc1 | -4 | 100* | i | -9 | 70* | 6 | 49%* | i | -0.92 | -18
O=C(Nc1cc(S(=O)(=O)N2CCCCC2)ccc1O)c1ccccc1NS(=O)(=O)c1ccc(F)cc1 | 72* | 100* | i | -7 | 8 | -6 | 68%* | i | -1 | -18
CCOc1ccc(NC(=O)c2ccc3nccnc3c2)cc1 | -3 | i | i | -2 | -5 | -7 | x | x | x | x
SMILES | CRFBP-R2 agonist | ANO1 block | TMEM16A act | cardiac RTF act | CRFBP-R2 block | RTF Ca sens inh | TMEM16A reconf | HEK293 Ca mobil | Parental YFP cnt | ClC-1 rat inh
O=c1c2cc(Br)ccc2nc(-c2cccc(C(F)(F)F)c2)n1O | 148* | 100* | i | -1 | 33 | -11 | 60%* | 108%* | -1.1 | -43
COc1ccccc1OCCCCOc1ccccc1F | 0 | i | i | 1 | 17 | 4 | x | x | x | x
COc1ccccc1NC(=S)NCCc1ccc(S(N)(=O)=O)cc1 | 0 | i | i | 0 | 8 | 0 | x | x | x | x
CCC(C)Nc1nc(-c2cccc(OC)c2O)nc2ccccc12 (configuration not stated) | -3 | 100* | i | 1 | -12 | -11 | 28%* | i | -1.1 | -9
c1ccc2c(c1)[nH]c1c(N3CCCC3)ncnc12 | -4 | i | i | 2 | 11 | 3 | x | x | x | x
O/N=C/c1cc(Cl)ccc1OCc1cccc2ccccc12 | x | i | x | x | x | x | x | x | x | x
COc1ccc2oc3cc(C)[n+]([O-])c(-c4ccc(Br)cc4)c3c2c1 | 0 | 25* | i | -8 | -4 | 0 | 22%* | i | -1.3 | -12
CC1Cc2cc(-c3csc(NC(=O)Cc4cccs4)n3)ccc2N1S(C)(=O)=O (configuration not stated) | 6 | 25* | i | -3 | -21 | 0 | 22%* | i | -1.4 | -4
COC(=O)c1ccccc1NC(=O)CNc1cc(OC)c(OC)cc1C | -2 | 25* | i | -2 | -10 | 0 | i | i | -1.1 | -14
O=[N+]([O-])c1ccc(NCCCNS(=O)(=O)c2ccccc2)cc1 | 1 | i | i | 11 | 21 | -1 | x | x | x | x
O=C(CSc1ccc(Cl)cc1)N1CCN(c2ccc(Cl)cc2[N+](=O)[O-])CC1 | 1 | 100* | i | 4 | -18 | 5 | i | i | -1.1 | -2
